This is part of a sample that, as a whole, favours compounds with a hit. Of some 83,000 tested, about 20% had one in any assay.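 Growth was measured after 48 h exposure to one concentration of compound in 96-well plates. Values under 10 count as active.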 Activity calls are given as the source filed them.
Tests used:
Assay in all cases: NCI-60 one-dose screen, 48 h (100 = growth as untreated, 0 = no growth, -100 = all killed)
Details in all cases: 10 µM unless noted
[1] = tested on: NCI-H23 lung
[2] = tested on: NCI-H226 lung
[3] = tested on: NCI-H322M lung
[4] = tested on: HOP-62 NSCLC
[5] = tested on: NCI-H460 lung
[6] = tested on: HOP-92 NSCLC
[7] = tested on: NCI-H522 lung
[8] = tested on: A549/ATCC NSCLC
[9] = tested on: 786-0 renal
[10] = tested on: COLO 205 colon
[11] = tested on: DU-145 prostate
[12] = tested on: K-562 leukemia
[13] = tested on: MALME-3M melanoma
[14] = tested on: MDA-MB-231 breast
[15] = tested on: RXF 393 renal
[16] = tested on: SF-268 CNS
[17] = tested on: SF-295 CNS
[18] = tested on: SF-539 CNS
[19] = tested on: UACC-257 melanoma
[20] = tested on: M14 melanoma

Measured: growth

Cc1c(Cl)cccc1NC(=O)c1sc2nc3c(cc2c1N)CCCC3
active: [7] 4.4% | [17] 8.07% | [18] 4.43%
inactive: [1] 58.9% | [2] 69.3% | [3] 74.2% | [4] 25.2% | [5] 12.9% | [6] 25.6% | [8] 39.1% | [9] 29.8% | [10] 22.1% | [11] 39.9% | [12] 13.7% | [13] 67.7% | [14] 49.5% | [15] 40% | [16] 49.3% | [19] 37.7% | [20] 25.3%

C=C(C)Cn1c(SCC(=O)c2cccs2)nc2sc3c(c2c1=O)CCCC3
active: [5] 8.41%
inactive: [1] 72.8% | [2] 58.3% | [3] 67.9% | [4] 73.5% | [6] 92.4% | [7] 58.1% | [8] 41.1% | [9] 52.6% | [10] 43.6% | [11] 50.9% | [12] 41% | [13] 71.5% | [14] 65.5% | [15] 52.2% | [16] 42.2% | [17] 42.2% | [18] 39.3% | [19] 81.5% | [20] 77.6%

Cc1[nH]c(C(=O)Nc2ccccc2OC2CCNC2)c(Cl)c1Cl (stereo not given)
inactive: [1] 87.1% | [2] 80.6% | [3] 92.1% | [4] 78.7% | [5] 72.6% | [6] 72.6% | [7] 60.7% | [8] 101% | [9] 68.9% | [10] 83.5% | [11] 93.5% | [12] 52.2% | [13] 97.5% | [14] 54.4% | [15] 76.8% | [16] 75.7% | [17] 95.5% | [18] 85.6% | [19] 107% | [20] 98.5%

O=C(Nc1ncc(Cc2ccc(Cl)cc2)s1)C1=NCCCCN1
inactive: [1] 99% | [2] 99.7% | [3] 94.9% | [4] 108% | [5] 106% | [6] 119% | [7] 82.1% | [8] 109% | [9] 107% | [10] 110% | [11] 105% | [12] 95.4% | [13] 102% | [14] 110% | [15] 119% | [16] 103% | [17] 102% | [18] 102% | [19] 108% | [20] 104%

C[C@H]1c2ccccc2CN1CCCOc1cc2c(cc1OCC1CC1)C1(CCCC1)C(N)=N2
inactive: [1] 67.2% | [2] 53.1% | [3] 89.7% | [4] 82% | [5] 38.5% | [6] 23.2% | [7] 73.7% | [8] 74.1% | [9] 56.4% | [11] 75.6% | [14] 34.5% | [15] 34.2% | [16] 70.6% | [17] 55.3% | [18] 48.1%
active: [10] -66.4% | [12] 2.69% | [13] -84.7% | [19] -68.1% | [20] -70.4%

COc1cc2cc(Oc3ccc(NC(=O)Nc4ccc(Cl)c(Cl)c4)cc3)c(C)nc2cc1OCCN1CCCCC1
active: [9] -70% | [12] -35.7% | [20] -33.4%
inactive: [1] 107% | [2] 77.7% | [3] 104% | [4] 107% | [5] 102% | [6] 75.1% | [7] 102% | [8] 86.9% | [10] 112% | [11] 97% | [13] 13.9% | [14] 91.4% | [15] 73.7% | [16] 92% | [17] 99.1% | [18] 86.8% | [19] 93.6%

C=CCNc1ccc2c3c(cccc13)C(=O)N(CC=C)C2=O
inactive: [1] 96% | [2] 93.7% | [3] 102% | [4] 108% | [5] 99.9% | [6] 49.6% | [7] 99.4% | [8] 103% | [9] 101% | [10] 110% | [11] 102% | [12] 96.7% | [13] 111% | [14] 88.9% | [15] 99.7% | [16] 96.2% | [17] 106% | [18] 93.7% | [19] 114% | [20] 108%

— PubChem BioAssay (NCI)
